Experimental data: PubChem BioAssay
Activity calls are given as the source filed them. Unless noted, no rule for the calls is given here.

Experiments:
[1] = resazurin metabolic signal in HepG2 cells – cell-based, resazurin fluorescence, 24 h, PK04 Diversity Set, profiling panel (AID 1172); conditions: HepG2 viability, higher = more signal
[2] = budding yeast growth changes without added modifier – OD600, strain BY4716, 24 h, basal condition, primary screen (AID 1173); conditions: S. cerevisiae BY4716 growth, OD600, 24 h; higher = more signal, called active from +8 up or from −8 down
[3] = viability profiling in MM1S myeloma cells – cell-based, resazurin fluorescence, basal, 24 h, PK04 Diversity Set, profiling panel (AID 1174); conditions: higher = more signal, called active from +8 up or from −8 down;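 also: MM1S multiple myeloma cell line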
[4] = target: Dihydroorotate dehydrogenase (quinone), mitochondrial (Plasmodium falciparum (isolate 3D7)) (UniProt Q08210); assay: inhibition of P. falciparum DHODH – biochemical, C-terminal His tag, absorbance 600 nm, primary screen (AID 1175); conditions: PfDHODH enzyme, DCIP absorbance 600 nm; higher = more signal, called active from +8 up or from −8 down;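 also: recombinant parasite enzyme with a five histidine tag at its C terminus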
Sequence of Dihydroorotate dehydrogenase (quinone), mitochondrial (Plasmodium falciparum (isolate 3D7)) (Q08210 whole entry, looked up): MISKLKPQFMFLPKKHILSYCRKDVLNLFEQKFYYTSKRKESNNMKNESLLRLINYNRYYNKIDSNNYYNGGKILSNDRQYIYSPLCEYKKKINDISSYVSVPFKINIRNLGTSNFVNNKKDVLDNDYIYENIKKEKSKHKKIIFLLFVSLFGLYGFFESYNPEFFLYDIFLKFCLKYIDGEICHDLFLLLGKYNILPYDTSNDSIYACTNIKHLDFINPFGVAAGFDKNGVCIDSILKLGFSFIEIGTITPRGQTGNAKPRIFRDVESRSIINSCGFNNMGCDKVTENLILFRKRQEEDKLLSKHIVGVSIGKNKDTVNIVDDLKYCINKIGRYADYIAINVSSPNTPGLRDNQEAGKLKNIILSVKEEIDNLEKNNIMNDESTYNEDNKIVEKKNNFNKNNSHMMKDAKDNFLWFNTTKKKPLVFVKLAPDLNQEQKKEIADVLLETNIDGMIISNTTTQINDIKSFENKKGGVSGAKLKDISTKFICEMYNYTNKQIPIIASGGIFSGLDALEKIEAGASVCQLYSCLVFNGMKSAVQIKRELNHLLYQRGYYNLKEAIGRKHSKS

[5] = inhibition of PAO1 biofilm formation – strain PAO1, LB-PBS medium, absorbance 600 nm, primary screen (AID 1176); conditions: P. aeruginosa PAO1 growth/biofilm, A600, 12 h; higher = more signal
[6] = growth modulation of vineyard yeast isolate – strain RM11-1a, OD600, basal, 24 h, primary screen (AID 1177);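 also: cultures grown under basal conditions with no added stressor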; conditions: S. cerevisiae RM11-1a growth, OD600, 24 h; higher = more signal, called active from +8 up or from −8 down
[7] = growth of efflux-deficient E. coli DRC39 – strain DRC39, OD650, 24 h, E. coli filamentation inducers, primary screen (AID 1178);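 also: growth measured as culture turbidity by optical density at 650 nm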; conditions: E. coli DRC39 acrAB, higher = more signal, called active from +8 up or from −8 down
[8] = growth of efflux-deficient E. coli DRC39 – strain DRC39, OD650, 48 h, E. coli filamentation inducers, primary screen (AID 1179);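 also: screen aims at cell division blockers that make cells filament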; conditions: E. coli DRC39 delta-acrAB growth, higher = more signal, called active from +8 up or from −8 down
[9] = viability profiling in RPMI8226 myeloma cells – cell-based, resazurin fluorescence, basal, 24 h, PK04 Diversity Set, profiling panel (AID 1180); conditions: higher = more signal;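 also: RPMI8826 multiple myeloma cell line at 5000 cells per well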
[10] = target: E3 ubiquitin-protein ligase XIAP (Homo sapiens) (UniProt P98170); assay: small molecules binding XIAP protein – biophysical, small-molecule microarray, fluorescence 635 nm, primary screen (AID 1181); conditions: higher = more signal;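 also: score merges 667 nm emission and signal to noise over triplicate slides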
Sequence of E3 ubiquitin-protein ligase XIAP (Homo sapiens) (P98170 whole entry, looked up, the tested form may be a part): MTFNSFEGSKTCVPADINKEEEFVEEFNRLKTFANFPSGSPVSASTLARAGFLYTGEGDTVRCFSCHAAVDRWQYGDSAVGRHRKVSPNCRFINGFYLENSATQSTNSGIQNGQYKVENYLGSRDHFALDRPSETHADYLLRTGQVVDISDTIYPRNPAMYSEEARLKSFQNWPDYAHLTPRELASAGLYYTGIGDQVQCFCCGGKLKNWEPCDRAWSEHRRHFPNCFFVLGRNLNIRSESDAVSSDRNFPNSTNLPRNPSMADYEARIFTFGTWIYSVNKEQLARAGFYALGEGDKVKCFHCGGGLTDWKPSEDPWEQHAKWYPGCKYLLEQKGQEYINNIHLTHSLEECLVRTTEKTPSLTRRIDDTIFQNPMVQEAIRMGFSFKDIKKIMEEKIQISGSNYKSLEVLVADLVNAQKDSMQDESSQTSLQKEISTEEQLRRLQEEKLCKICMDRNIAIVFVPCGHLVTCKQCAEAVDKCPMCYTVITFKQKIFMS

[11] = system: XIP peptide (Xip251-270) binding; assay: XIP fragment 251-270 binding compounds – biochemical, small-molecule microarray, fluorescence 635/667 nm, 0.1 µg/mL protein, primary screen (AID 1182); conditions: fluorescent protein binding, 635 nm, higher = more signal, called active from +8 up or from −8 down
XIP peptide (Xip251-270) = assay: compounds binding XIP fragment 251-270 – biochemical, small-molecule microarray, fluorescence 635/667 nm, 0.5 µg/mL protein, primary screen (AID 1183); conditions: fluorescence 635 nm, higher = more signal
[12] = blood-stage malaria parasite viability loss – strain 3D7, DAPI fluorescence, 100 nL, primary screen (AID 1184);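 also: parasites grown inside human red blood cells in medium with human serum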; conditions: P. falciparum 3D7 growth, 3 d, higher = more signal
[13] = target: Homeobox protein Hox-A13 (Mus musculus) (UniProt Q62424); assay: disruptors of Hoxa13 oligonucleotide interaction – biochemical, fluorescence polarization, labeled oligonucleotide, primary screen (AID 1185); conditions: Hoxa13:DNA binding, 15 min, higher = more signal, called active from +8 up or from −8 down
Sequence of Homeobox protein Hox-A13 (Mus musculus) (Q62424 whole entry, looked up): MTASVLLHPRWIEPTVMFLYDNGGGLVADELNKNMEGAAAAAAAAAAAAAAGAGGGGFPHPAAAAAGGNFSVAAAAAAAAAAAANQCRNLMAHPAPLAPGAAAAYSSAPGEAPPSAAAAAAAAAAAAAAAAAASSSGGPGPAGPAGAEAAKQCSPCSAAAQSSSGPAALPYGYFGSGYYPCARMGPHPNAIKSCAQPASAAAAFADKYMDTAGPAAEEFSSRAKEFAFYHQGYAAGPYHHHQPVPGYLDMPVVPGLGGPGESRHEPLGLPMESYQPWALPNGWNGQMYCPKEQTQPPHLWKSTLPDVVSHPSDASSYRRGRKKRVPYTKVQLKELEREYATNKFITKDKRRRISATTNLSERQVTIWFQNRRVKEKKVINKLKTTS

[14] = blockers of DNA damage checkpoint Chk1 activation – imaging, HeLa, hydroxyurea, phospho-Chk1 antibody, percent positive cells, primary screen (AID 1186); conditions: hydroxyurea-induced phospho-Chk1 immunofluorescence imaging, higher = more signal
[15] = blockers of DNA damage checkpoint Chk1 activation – imaging, HeLa, hydroxyurea, phospho-Chk1 nuclear intensity, primary screen (AID 1187); conditions: hydroxyurea-induced phospho-Chk1 immunofluorescence imaging, higher = more signal

| Compound | z-score [1] | z-score [2] | z-score [3] | composite z-score [4] | z-score [5] | z-score [6] | z-score [7] | z-score [8] | z-score [9] | composite z-score [10] | composite z-score [11] | composite z-score (XIP peptide (Xip251-270)) | z-score [12] | z-score [13] | z-score [14] | z-score [15] |
| --- | --- | --- | --- | --- | --- | --- | --- | --- | --- | --- | --- | --- | --- | --- | --- | --- |
| CCOC(=O)C1=CC[C@@H](c2ccccc2Cl)N(S(=O)(=O)c2ccc(C)cc2)[C@H]1c1cccc(OC)c1 | -0.18 | 1.46 (inactive) | -0.703 (inactive) | 0.0463 (inactive) | 0.34 (inactive) | 0.822 (inactive) | -0.484 (inactive) | -0.679 (inactive) | -1.53 | -0.114 | 0.211 (inactive) | 0.246 | -0.794 | -1.18 (inactive) | 0.0932 (inactive) | -0.553 (inactive) |
| O=c1cccc(-c2ccccc2C(F)(F)F)o1 | -0.719 | -3.23 (inactive) | -0.256 (inactive) | -0.636 (inactive) | 0.698 (inactive) | -0.432 (inactive) | -0.736 (inactive) | -0.275 (inactive) | -0.59 | 0.144 | -0.808 (inactive) | -0.597 | 1.58 | -1.43 (inactive) | -0.968 (inactive) | -1.66 (inactive) |
| COc1cc2c(cc1O)C(c1ccc(CN3CCCC3)cc1)N(Cc1ccc([N+](=O)[O-])o1)CC2 (centres undefined) | -0.274 | -0.547 (inactive) | -0.727 (inactive) | -0.412 (inactive) | 0.0898 (inactive) | 0.0464 (inactive) | -0.79 (inactive) | -0.259 (inactive) | -0.437 | 0.0537 | 0.119 (inactive) | -0.0067 | -0.672 | -7.64 (inactive) | 0.191 (inactive) | 0.134 (inactive) |
| O=C1O[C@@H](c2ccccc2)[C@@H](c2ccccc2)N2[C@@H](c3ccc(O)cc3)[C@]3(C(=O)Nc4ccc(C#CC5=CCCCC5)cc43)[C@@H](C(=O)N3CCCCCCC3)[C@H]12 | -0.109 | -1.2 (inactive) | 0.158 (inactive) | -1.81 (inactive) | 1.22 (inactive) | -0.976 (inactive) | 0.326 (inactive) | -0.199 (inactive) | 0.177 | 0.691 | 1.52 (inactive) | 0.816 | -1.99 | 4.91 (inactive) | -0.434 (inactive) | -0.686 (inactive) |
| Cc1c(-c2ccc(-c3ccc(Cl)c(Cl)c3)o2)nc(-c2ccccc2)c2c1CO[Si]2(C(C)C)C(C)C | 0.368 | -0.922 (inactive) | -2 (inactive) | -0.063 (inactive) | 0.82 (inactive) | -0.569 (inactive) | 0.575 (inactive) | 0.462 (inactive) | -0.639 | 0.504 | 0.401 (inactive) | 0.761 | 0.962 | -1.48 (inactive) | 0.0151 (inactive) | -0.0709 (inactive) |
| C=C(CCCC)C(=O)CC[C@H](OC(=O)c1cccnc1)c1ccc(CO)o1 | -0.476 | -1.58 (inactive) | -0.464 (inactive) | -0.826 (inactive) | 1.45 (inactive) | -0.497 (inactive) | -0.47 (inactive) | -0.34 (inactive) | -0.643 | 0.0343 | 0.437 (inactive) | 0.769 | -0.198 | -5.27 (inactive) | 0.242 (inactive) | 0.136 (inactive) |
| C=CCNC(=O)[C@@H]1[C@H]2C(=O)O[C@H](c3ccccc3)[C@H](c3ccccc3)N2[C@H](c2ccc(O)cc2)[C@@]12C(=O)Nc1ccc(C#CC3(O)CCCCCC3)cc12 | -0.285 | 0.0504 (inactive) | -0.205 (inactive) | 0.0708 (inactive) | 0.498 (inactive) | 0.117 (inactive) | 0.6 (inactive) | 0.0092 (inactive) | -1.57 | -0.154 | 0.237 (inactive) | -0.251 | 0.516 | -3.49 (inactive) | -0.326 (inactive) | -0.0283 (inactive) |
| CCOC(=O)C1=CC[C@@H](c2ccccc2)N(S(=O)(=O)c2ccc(C)cc2)[C@H]1C#N | 0.145 | -0.134 (inactive) | -1.08 (inactive) | -3.15 (inactive) | 0.518 (inactive) | 0.0553 (inactive) | -1.01 (inactive) | 0.27 (inactive) | -0.99 | 0.129 | 0.452 (inactive) | 0.839 | -0.712 | -3.58 (inactive) | 0.584 (inactive) | 0.373 (inactive) |
| C=C(/C(=C/C[C@H](OC(=O)c1ccncc1)c1ccccc1OCCO)c1cc(C(=O)OC)ccc1OC)C(C)C | 0.456 | 0.0223 (inactive) | -0.493 (inactive) | -4.24 (inactive) | 0.297 (inactive) | 0.0488 (inactive) | -0.822 (inactive) | -0.869 (inactive) | 0.956 | -0.0478 | -0.0121 (inactive) | 0.605 | -2.85 | -4.77 (inactive) | -0.529 (inactive) | -0.789 (inactive) |
